# Test results: ChEMBL document CHEMBL2218924, “A broad activity screen in support of a chemogenomic map for kinase signalling research and drug discovery” (Biochem J, 2013)
# Legend:
# [1] = molecular target: T1, Ephrin type-A receptor 3 (Homo sapiens) (UniProt P29320); conditions: at 10 µM
# T1 sequence (whole entry): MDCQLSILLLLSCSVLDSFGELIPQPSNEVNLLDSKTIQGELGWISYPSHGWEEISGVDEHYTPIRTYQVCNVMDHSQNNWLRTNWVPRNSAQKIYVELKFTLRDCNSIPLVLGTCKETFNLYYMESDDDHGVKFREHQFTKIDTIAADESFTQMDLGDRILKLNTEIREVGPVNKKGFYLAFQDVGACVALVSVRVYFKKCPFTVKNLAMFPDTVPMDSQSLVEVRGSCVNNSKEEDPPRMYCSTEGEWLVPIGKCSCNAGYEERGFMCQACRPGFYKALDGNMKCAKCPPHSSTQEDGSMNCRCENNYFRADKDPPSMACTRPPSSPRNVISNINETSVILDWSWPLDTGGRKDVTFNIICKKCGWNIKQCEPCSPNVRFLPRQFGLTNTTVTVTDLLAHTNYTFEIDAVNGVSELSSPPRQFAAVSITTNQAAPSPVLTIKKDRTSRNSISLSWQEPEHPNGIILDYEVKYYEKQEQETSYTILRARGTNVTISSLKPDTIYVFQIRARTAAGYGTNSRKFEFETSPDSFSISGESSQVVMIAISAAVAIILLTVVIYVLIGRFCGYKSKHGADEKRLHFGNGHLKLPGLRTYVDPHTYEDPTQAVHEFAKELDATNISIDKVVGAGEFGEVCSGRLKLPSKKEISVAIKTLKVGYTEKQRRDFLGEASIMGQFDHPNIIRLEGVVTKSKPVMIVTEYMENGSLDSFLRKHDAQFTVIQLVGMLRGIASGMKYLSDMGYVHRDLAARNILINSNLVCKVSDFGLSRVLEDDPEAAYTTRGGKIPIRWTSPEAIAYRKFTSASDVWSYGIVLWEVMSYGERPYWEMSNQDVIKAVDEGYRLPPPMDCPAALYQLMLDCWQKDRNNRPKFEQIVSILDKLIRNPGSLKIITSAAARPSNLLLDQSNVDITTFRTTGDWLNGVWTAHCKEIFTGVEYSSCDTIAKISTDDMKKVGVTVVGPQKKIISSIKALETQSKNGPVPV
# [2] = molecular target: Ephrin type-A receptor 4 (Homo sapiens) (UniProt P54764); conditions: at 1 µM
# [3] = molecular target: Ephrin type-A receptor 4 (Homo sapiens) (UniProt P54764); conditions: at 10 µM
# [4] = molecular target: Ephrin type-A receptor 5 (Homo sapiens) (UniProt P54756); conditions: at 1 µM
# [5] = molecular target: Ephrin type-A receptor 5 (Homo sapiens) (UniProt P54756); conditions: at 10 µM
# [6] = molecular target: Ephrin type-A receptor 7 (Homo sapiens) (UniProt Q15375); conditions: at 1 µM
# [7] = molecular target: Ephrin type-A receptor 7 (Homo sapiens) (UniProt Q15375); conditions: at 10 µM
# [8] = molecular target: T2, Ephrin type-A receptor 8 (Homo sapiens) (UniProt P29322); conditions: at 1 µM
# T2 sequence (whole entry): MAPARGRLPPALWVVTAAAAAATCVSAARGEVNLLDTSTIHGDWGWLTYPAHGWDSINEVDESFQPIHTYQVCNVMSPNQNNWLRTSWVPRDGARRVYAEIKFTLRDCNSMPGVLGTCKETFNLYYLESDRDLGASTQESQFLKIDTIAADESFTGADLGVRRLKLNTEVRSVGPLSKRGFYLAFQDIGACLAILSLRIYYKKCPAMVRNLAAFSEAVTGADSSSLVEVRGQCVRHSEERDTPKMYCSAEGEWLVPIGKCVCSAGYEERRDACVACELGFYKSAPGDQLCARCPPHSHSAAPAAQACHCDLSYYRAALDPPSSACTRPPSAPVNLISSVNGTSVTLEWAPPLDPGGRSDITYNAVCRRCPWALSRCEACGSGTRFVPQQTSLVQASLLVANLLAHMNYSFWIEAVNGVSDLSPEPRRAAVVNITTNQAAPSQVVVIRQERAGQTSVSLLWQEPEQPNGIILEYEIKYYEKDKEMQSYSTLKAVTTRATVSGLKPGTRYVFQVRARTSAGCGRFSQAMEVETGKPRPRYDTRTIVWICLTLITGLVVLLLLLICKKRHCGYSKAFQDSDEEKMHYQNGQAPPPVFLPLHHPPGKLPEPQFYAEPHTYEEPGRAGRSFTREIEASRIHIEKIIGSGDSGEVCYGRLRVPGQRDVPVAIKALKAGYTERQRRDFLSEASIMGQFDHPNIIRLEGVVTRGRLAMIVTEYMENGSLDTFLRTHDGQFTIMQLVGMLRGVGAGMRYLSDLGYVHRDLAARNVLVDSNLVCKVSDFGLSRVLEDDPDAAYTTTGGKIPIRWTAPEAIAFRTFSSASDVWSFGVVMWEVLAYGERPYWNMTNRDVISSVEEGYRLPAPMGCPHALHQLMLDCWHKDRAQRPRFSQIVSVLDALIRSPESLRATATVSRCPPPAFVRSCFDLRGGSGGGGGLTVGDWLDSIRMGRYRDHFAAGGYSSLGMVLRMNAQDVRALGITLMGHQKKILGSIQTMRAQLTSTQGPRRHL
# [9] = molecular target: T2, Ephrin type-A receptor 8 (Homo sapiens); conditions: at 10 µM
# [10] = molecular target: T3, Ephrin type-B receptor 1 (Homo sapiens) (UniProt P54762); conditions: at 1 µM
# T3 sequence (whole entry): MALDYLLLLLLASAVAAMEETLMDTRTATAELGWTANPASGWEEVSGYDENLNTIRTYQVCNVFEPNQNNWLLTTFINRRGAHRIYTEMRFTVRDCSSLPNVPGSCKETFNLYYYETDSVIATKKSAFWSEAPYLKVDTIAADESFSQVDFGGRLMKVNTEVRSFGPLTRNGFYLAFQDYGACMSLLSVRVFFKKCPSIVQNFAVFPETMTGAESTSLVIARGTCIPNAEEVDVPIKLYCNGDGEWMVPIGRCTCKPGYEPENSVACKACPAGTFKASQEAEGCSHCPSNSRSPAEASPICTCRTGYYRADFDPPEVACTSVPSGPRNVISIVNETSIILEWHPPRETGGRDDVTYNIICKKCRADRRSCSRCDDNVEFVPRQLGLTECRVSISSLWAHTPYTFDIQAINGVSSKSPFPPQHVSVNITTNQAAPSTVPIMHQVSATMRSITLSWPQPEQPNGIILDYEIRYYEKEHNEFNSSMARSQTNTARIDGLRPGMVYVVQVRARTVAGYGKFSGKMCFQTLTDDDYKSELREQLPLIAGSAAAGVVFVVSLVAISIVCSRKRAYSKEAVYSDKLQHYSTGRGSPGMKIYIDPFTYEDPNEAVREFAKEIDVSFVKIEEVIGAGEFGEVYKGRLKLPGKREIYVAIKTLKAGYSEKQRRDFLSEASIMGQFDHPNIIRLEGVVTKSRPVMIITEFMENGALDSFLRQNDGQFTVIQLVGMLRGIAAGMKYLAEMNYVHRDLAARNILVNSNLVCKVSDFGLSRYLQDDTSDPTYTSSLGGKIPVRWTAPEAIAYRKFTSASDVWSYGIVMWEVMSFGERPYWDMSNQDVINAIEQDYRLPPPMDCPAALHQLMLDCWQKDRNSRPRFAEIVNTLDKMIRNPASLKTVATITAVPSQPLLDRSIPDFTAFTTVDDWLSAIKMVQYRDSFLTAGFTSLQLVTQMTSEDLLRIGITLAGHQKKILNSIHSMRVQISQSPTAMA
# Sequence of Ephrin type-A receptor 4 (Homo sapiens) (P54764 whole entry): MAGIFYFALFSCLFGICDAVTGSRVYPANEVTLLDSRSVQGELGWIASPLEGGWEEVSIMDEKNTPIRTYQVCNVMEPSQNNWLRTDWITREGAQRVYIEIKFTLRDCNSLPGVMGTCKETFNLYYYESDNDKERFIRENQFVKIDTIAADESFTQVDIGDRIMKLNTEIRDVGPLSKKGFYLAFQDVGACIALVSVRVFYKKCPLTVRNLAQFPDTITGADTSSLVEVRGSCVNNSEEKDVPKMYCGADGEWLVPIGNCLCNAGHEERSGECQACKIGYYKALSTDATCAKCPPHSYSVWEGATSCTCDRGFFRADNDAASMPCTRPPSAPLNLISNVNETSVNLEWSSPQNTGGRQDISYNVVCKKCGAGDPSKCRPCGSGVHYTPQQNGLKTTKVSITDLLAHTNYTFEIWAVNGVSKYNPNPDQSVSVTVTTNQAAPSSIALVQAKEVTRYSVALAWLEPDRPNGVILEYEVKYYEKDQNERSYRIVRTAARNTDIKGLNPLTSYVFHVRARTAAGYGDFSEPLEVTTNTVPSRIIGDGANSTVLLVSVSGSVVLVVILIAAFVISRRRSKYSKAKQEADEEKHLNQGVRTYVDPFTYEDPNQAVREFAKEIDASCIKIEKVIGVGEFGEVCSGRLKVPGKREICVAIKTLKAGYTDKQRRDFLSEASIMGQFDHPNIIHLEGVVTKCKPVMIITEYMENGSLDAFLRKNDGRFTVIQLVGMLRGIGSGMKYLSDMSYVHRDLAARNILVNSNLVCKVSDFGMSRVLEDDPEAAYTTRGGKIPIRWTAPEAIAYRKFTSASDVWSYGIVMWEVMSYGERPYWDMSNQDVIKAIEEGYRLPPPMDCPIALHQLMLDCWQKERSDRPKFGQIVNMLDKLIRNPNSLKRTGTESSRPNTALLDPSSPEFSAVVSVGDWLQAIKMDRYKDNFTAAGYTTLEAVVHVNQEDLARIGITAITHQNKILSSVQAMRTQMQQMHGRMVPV
# Sequence of Ephrin type-A receptor 7 (Homo sapiens) (Q15375 28-998 limits assumed): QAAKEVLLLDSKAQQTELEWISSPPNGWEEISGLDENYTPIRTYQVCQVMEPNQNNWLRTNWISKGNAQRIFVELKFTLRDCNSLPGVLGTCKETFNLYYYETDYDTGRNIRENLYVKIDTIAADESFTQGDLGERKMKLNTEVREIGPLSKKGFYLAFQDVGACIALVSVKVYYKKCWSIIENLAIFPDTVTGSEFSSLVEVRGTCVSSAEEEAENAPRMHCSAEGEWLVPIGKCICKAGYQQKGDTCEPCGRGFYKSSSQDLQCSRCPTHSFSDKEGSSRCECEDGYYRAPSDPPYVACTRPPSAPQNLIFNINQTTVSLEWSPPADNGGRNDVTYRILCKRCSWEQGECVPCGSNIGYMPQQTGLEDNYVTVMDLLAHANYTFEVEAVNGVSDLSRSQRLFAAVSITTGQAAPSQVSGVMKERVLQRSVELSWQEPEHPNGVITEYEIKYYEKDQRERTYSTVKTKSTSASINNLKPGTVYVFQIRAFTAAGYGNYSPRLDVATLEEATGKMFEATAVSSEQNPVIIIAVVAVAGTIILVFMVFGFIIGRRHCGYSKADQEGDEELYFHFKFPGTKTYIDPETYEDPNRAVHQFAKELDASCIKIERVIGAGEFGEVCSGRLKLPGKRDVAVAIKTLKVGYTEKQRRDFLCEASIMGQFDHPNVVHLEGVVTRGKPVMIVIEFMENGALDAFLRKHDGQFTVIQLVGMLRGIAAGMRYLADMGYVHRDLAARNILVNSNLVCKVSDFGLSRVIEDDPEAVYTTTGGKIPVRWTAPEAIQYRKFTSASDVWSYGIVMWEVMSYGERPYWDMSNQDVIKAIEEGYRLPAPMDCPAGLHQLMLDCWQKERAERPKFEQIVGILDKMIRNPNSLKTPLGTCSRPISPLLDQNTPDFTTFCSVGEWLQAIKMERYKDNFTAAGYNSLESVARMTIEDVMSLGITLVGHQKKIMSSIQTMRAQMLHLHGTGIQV
# Sequence of Ephrin type-A receptor 5 (Homo sapiens) (P54756 whole entry): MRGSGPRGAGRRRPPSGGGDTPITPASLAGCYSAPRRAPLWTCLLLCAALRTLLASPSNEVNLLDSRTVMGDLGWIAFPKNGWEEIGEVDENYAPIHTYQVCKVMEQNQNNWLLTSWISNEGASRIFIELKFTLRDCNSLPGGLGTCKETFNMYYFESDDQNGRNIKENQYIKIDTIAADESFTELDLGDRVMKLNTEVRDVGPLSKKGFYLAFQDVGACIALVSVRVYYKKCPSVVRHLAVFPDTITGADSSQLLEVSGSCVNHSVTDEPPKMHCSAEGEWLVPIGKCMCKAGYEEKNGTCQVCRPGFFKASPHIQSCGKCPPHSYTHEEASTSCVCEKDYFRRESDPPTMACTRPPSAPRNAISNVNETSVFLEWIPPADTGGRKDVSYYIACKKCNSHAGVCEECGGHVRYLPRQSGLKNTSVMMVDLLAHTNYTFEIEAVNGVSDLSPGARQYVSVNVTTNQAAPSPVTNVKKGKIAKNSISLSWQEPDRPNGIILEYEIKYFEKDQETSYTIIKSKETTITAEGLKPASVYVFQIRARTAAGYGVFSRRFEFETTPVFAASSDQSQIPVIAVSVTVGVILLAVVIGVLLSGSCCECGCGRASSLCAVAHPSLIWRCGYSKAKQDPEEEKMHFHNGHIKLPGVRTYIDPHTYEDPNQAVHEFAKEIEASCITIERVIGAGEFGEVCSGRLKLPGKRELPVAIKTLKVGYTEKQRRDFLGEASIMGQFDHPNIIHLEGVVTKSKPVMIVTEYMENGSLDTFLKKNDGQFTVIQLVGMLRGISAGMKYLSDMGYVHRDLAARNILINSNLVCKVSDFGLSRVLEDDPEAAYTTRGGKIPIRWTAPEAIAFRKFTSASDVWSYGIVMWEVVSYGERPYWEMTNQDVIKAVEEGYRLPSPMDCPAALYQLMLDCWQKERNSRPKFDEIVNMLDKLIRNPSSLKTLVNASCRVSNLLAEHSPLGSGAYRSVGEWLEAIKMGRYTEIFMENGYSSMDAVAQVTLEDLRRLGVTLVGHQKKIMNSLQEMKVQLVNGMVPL
compound,measurement,setting,value
O=C1NC(=O)c2c1c1c3ccccc3[nH]c1c1[nH]c3cc(Br)ccc3c21,residual activity,[1],86%
same,residual activity,[2],104%
same,residual activity,[3],92%
same,residual activity,[4],111%
same,residual activity,[5],91%
same,residual activity,[6],99%
same,residual activity,[7],93%
same,residual activity,[8],95%
same,residual activity,[9],88%
same,residual activity,[10],106%
